Experimental data from the supplement of paper PMC10849652.
About 7,900 targets were measured; listed, in parts, are those with a hit and a random draw of the rest. About 0.6% of all pairs of compound and target were hits.

Compound: COC1=CC=C(C=C1)CN2C=CC3=C2C=C(C=C3)C(=O)NO
Assay: log2 fold change, soluble protein after heating vs DMSO (PISA); higher = thermal stabilisation; K562 cells, 10 uM, 30 min; active = over 0.2 and 3.5 SD of the protein, either way, in both replicates (recomputed)
In short: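 Soluble protein was quantified by TMTpro 16plex LC-MS/MS after channel sums were equalised. It was obtained as the supernatant after 21,000xg for 90 min from pooled aliquots of K562 cells (2×10^6 cells/mL, 10 μM compound, 30 min) heated for 3 min across 48°C-58°C and extracted in PBS with 0.5% NP-40 at 4°C. Thermal stability values are relative to control samples and come from duplicates. They are given as log2 fold changes.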

UniProt Q6UWB1, sequence (Q6UWB1 whole entry, looked up): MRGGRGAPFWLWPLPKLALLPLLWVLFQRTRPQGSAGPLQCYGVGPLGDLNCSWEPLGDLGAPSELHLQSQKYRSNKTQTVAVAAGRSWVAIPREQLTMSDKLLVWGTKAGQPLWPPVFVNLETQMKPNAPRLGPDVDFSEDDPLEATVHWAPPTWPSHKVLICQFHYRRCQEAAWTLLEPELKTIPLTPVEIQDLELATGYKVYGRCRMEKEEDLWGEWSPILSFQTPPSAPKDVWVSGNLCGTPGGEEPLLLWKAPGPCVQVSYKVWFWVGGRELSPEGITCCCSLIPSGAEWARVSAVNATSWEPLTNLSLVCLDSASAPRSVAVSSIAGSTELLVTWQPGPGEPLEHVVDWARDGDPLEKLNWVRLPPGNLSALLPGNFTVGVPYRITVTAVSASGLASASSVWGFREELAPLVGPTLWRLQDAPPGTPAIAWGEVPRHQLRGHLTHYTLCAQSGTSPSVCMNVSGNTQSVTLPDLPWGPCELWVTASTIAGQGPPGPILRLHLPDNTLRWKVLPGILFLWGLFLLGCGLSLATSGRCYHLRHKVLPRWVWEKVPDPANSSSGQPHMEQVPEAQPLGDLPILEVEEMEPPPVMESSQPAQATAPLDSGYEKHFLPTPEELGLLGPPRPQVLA
UniProt Q96LU5, sequence (Q96LU5 whole entry, looked up): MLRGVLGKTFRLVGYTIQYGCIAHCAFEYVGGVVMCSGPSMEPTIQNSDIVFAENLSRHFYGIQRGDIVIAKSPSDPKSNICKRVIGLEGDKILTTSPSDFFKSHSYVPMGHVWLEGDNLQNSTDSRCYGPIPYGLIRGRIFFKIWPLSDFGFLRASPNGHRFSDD
UniProt Q9NVC6, sequence (Q9NVC6 whole entry, looked up): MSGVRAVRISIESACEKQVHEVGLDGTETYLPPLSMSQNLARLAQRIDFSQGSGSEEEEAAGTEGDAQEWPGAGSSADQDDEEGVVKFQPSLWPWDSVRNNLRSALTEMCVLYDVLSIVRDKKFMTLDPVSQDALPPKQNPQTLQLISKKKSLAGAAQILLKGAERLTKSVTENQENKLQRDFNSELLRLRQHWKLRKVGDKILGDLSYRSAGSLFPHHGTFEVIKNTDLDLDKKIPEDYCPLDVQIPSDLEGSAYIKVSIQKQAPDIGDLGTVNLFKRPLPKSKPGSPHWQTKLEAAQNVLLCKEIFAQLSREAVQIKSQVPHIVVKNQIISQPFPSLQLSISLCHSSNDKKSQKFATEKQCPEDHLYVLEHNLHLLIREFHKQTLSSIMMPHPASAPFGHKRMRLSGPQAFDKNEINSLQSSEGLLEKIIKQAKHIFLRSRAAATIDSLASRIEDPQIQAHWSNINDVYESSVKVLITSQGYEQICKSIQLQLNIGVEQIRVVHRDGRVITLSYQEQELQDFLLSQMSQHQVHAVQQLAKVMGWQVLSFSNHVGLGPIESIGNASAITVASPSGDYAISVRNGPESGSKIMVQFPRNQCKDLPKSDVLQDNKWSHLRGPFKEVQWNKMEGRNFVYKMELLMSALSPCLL
UniProt Q6UB28, sequence (Q6UB28 whole entry, looked up): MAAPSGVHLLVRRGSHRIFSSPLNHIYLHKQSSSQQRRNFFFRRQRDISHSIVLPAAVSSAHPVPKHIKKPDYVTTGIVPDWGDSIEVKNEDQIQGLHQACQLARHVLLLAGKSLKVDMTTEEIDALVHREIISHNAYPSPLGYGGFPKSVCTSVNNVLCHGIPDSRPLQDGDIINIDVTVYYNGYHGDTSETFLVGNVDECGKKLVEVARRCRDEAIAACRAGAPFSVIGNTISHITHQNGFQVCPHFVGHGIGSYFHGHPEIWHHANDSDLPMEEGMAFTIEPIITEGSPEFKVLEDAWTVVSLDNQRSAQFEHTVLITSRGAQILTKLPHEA
UniProt P36507, sequence (P36507 whole entry, looked up): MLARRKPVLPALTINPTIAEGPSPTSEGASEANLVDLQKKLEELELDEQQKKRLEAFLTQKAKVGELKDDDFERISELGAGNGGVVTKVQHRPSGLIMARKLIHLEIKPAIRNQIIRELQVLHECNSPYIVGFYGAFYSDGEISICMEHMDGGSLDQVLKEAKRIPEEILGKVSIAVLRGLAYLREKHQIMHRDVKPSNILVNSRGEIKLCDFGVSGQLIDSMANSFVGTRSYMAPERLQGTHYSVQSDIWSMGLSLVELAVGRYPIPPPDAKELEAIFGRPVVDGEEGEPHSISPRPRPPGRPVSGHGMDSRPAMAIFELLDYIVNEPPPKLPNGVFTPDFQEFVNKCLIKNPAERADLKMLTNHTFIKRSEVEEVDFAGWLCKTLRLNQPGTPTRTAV
UniProt Q13422, sequence (Q13422 whole entry, looked up): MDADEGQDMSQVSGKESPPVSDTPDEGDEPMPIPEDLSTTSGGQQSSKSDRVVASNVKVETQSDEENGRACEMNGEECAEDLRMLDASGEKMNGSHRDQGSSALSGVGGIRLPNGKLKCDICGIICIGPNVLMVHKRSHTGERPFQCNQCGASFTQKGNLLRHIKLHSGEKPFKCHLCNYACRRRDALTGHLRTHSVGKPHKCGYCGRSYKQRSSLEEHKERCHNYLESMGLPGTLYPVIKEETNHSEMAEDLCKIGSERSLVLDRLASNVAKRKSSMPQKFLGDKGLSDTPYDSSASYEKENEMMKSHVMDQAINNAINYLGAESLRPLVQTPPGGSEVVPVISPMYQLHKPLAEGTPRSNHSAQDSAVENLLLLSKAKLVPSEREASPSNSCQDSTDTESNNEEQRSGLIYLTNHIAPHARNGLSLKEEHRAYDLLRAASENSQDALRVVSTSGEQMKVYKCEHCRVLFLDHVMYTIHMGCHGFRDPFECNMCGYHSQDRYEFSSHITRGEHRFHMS
UniProt Q9Y496, sequence (Q9Y496 whole entry, looked up): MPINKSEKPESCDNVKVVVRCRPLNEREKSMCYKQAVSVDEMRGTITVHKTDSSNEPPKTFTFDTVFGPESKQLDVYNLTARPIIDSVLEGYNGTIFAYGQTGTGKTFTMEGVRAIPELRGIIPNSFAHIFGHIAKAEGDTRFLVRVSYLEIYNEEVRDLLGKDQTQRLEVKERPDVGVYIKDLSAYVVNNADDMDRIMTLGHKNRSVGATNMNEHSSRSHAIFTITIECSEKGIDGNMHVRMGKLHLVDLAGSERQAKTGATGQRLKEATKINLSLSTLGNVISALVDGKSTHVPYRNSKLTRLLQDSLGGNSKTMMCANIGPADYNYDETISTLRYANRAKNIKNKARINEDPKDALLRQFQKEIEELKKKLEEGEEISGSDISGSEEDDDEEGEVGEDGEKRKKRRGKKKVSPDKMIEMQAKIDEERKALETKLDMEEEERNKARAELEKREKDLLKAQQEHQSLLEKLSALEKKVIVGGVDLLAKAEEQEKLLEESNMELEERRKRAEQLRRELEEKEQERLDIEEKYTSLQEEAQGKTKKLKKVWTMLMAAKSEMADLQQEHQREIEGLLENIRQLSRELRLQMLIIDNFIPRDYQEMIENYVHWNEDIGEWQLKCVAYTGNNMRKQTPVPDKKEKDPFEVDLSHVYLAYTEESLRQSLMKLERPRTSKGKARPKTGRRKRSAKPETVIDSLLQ
UniProt Q9C0E8, sequence (Q9C0E8 whole entry, looked up): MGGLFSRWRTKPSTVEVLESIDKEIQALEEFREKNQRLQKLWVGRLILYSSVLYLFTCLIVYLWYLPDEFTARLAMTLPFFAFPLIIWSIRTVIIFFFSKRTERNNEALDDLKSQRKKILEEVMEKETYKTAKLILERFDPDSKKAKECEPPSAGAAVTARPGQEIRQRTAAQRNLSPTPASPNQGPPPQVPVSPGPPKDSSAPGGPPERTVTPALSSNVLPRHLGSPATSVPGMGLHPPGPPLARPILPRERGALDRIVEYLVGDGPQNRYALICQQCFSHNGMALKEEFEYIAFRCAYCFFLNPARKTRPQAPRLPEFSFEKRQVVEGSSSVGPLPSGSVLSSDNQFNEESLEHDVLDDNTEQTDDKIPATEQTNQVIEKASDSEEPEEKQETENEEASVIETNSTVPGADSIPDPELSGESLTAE
UniProt P20700, sequence (P20700 whole entry, looked up): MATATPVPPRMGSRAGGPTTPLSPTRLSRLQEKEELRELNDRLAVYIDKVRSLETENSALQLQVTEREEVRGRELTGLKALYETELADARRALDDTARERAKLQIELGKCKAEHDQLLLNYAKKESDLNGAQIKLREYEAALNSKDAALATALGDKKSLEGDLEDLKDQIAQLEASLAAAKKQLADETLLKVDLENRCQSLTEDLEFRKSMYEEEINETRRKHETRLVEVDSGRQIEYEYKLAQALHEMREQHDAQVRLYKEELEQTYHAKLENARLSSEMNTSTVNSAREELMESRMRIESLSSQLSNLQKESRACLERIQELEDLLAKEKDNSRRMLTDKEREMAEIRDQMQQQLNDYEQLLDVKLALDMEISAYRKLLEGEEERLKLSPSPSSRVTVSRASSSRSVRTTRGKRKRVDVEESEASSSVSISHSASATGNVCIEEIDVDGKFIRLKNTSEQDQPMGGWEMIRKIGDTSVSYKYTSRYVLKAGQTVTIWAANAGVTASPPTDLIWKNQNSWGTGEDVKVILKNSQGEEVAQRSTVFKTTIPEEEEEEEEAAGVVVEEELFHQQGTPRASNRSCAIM
UniProt Q8WWC4, sequence (Q8WWC4 whole entry, looked up): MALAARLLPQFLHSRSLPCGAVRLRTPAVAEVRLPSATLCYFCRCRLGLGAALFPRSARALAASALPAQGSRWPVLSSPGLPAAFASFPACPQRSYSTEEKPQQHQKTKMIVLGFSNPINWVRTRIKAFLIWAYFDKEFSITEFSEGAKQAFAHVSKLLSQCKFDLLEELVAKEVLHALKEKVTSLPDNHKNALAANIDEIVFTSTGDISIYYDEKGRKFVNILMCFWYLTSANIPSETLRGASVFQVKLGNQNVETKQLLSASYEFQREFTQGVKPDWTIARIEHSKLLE
UniProt Q8WV07, sequence (Q8WV07 whole entry, looked up): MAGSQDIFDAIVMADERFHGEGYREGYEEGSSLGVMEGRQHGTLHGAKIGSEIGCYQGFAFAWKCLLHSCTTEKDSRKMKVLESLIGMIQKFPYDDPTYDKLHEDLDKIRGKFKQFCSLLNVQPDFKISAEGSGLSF

| Target | log2 fold change |
| --- | --- |
| LTV1 (UniProt Q96GA3) | -0.019 (inactive) |
| LMNB1 (UniProt P20700) | -0.034 (inactive) |
| LNPK (UniProt Q9C0E8) | 0.007 (inactive) |
| LDAH isoform 2 (UniProt Q9H6V9) | 0.06 (inactive) |
| IL27RA (UniProt Q6UWB1) | -0.02 (inactive) |
| KIF2C (UniProt Q99661) | 0.063 (inactive) |
| LAMP2 (UniProt P13473) | -0.125 (inactive) |
| LMNB2 (UniProt Q03252) | -0.023 (inactive) |
| MAP1LC3B2 (UniProt A6NCE7) | -0.026 (inactive) |
| METAP1D (UniProt Q6UB28) | 0.342 (active) |
| LIMD1 (UniProt Q9UGP4) | 0.027 (inactive) |
| MED17 (UniProt Q9NVC6) | 0.004 (inactive) |
| KIF3A (UniProt Q9Y496) | 0.219 (inactive) |
| IKZF1 (UniProt Q13422) | -0.045 (inactive) |
| KSR1 (UniProt Q8IVT5) | 0.015 (inactive) |
| MAIP1 (UniProt Q8WWC4) | 0.054 (inactive) |
| LPGAT1 (UniProt Q92604) | 0.124 (inactive) |
| LTO1 (UniProt Q8WV07) | -0.06 (inactive) |
| LARP4 isoform 4 (UniProt Q71RC2) | 0.005 (inactive) |
| IMMP1L (UniProt Q96LU5) | -0.041 (inactive) |
| LRBA (UniProt P50851) | -0.004 (inactive) |
| LMBRD2 (UniProt Q68DH5) | -0.031 (inactive) |
| MAP2K2 (UniProt P36507) | -0.014 (inactive) |
